Reference: PubChem BioAssay (NCI)
About 83,000 compounds went through this panel and 20% of them were active in at least one assay; those are over-represented in the sample as a whole.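 Method: cells in 96-well plates; compound added at one concentration; 48 h incubation; percent growth measured; values under 10 scored active.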 The source made the active and inactive calls.

Legend:
Test in all cases: NCI-60 one-dose screen, 48 h (100 = growth as untreated, 0 = no growth, -100 = all killed)
RPMI-8226 leukemia = conditions: 10 µM unless noted
OVCAR-8 ovarian = conditions: 10 µM unless noted
OVCAR-5 ovarian = conditions: 10 µM unless noted
OVCAR-4 ovarian = conditions: 10 µM unless noted
SK-OV-3 ovarian = conditions: 10 µM unless noted
OVCAR-3 ovarian = conditions: 10 µM unless noted
HS 578T breast = conditions: 10 µM
NCI/ADR-RES ovarian = conditions: 10 µM unless noted
T-47D breast = conditions: 10 µM unless noted
BT-549 breast = conditions: 10 µM unless noted
MDA-MB-435 melanoma = conditions: 10 µM unless noted
SW-620 colon = conditions: 10 µM unless noted
MCF7 breast = conditions: 10 µM unless noted
HCT-116 colon = conditions: 10 µM unless noted
HCC-2998 colon = conditions: 10 µM unless noted
KM12 colon = conditions: 10 µM unless noted
IGROV1 ovarian = conditions: 10 µM unless noted

SMILES	growth (RPMI-8226 leukemia)	growth (OVCAR-8 ovarian)	growth (OVCAR-5 ovarian)	growth (OVCAR-4 ovarian)	growth (SK-OV-3 ovarian)	growth (OVCAR-3 ovarian)	growth (HS 578T breast)	growth (NCI/ADR-RES ovarian)	growth (T-47D breast)	growth (BT-549 breast)	growth (MDA-MB-435 melanoma)	growth (SW-620 colon)	growth (MCF7 breast)	growth (HCT-116 colon)	growth (HCC-2998 colon)	growth (KM12 colon)	growth (IGROV1 ovarian)
CCCNC(=S)N/N=C(\C)c1ccccn1	20% (inactive)	25.2% (inactive)	49.3% (inactive)	14.8% (inactive)	29.3% (inactive)	41.4% (inactive)	32.9% (inactive)	11.5% (inactive)	37.2% (inactive)	32.4% (inactive)	49% (inactive)	33.4% (inactive)	6.77% (active)	4.71% (active)	44.2% (inactive)	32% (inactive)	
C=CC[C@]1(O)CC[C@H]2[C@@H]3CCc4cc(O)ccc4[C@H]3CC[C@@]21C	86.5% (inactive)	94.9% (inactive)	98.5% (inactive)	94.3% (inactive)	107% (inactive)	102% (inactive)		87.5% (inactive)	82.5% (inactive)	93.6% (inactive)	38.9% (inactive)	92% (inactive)	116% (inactive)	93% (inactive)	99.8% (inactive)	76.8% (inactive)	109% (inactive)
CC(=O)Nc1nonc1-c1nc2ccccc2n1Cc1ccc(C(C)(C)C)cc1	58% (inactive)	78.4% (inactive)	93.5% (inactive)	81% (inactive)	88.9% (inactive)	71.3% (inactive)	27.1% (inactive)	59.7% (inactive)	72.9% (inactive)	93.2% (inactive)	86% (inactive)		58.9% (inactive)	66.9% (inactive)		69.3% (inactive)	78.7% (inactive)
Nc1ncnc2c1N=C(c1ccc(F)cc1)CC(c1sc(Cl)nc1Cl)N2 (configuration not stated)	76.5% (inactive)	87.4% (inactive)	99.6% (inactive)	97.9% (inactive)	95.7% (inactive)	101% (inactive)	92.5% (inactive)		88.3% (inactive)	78% (inactive)	102% (inactive)	101% (inactive)	86.6% (inactive)	91.1% (inactive)	101% (inactive)		93.5% (inactive)
CN1CCN(Cc2ccc(NC(=O)c3cncc(C#Cc4ncc5ccccn45)c3)cc2C(F)(F)F)CC1	21.1% (inactive)	24.7% (inactive)	32.8% (inactive)	7.89% (active)	19.6% (inactive)	36.9% (inactive)	7.01% (active)	27.7% (inactive)		39.3% (inactive)	28.1% (inactive)	1.35% (active)	-6.36% (active)	-51.5% (active)	48.6% (inactive)	4.65% (active)	17.9% (inactive)
COc1ccc(C(=O)/C=C/c2cn(-c3ccccc3)nc2-c2cccc(Nc3ccnc4cc(Cl)ccc34)c2)cc1	66.7% (inactive)	91.1% (inactive)	111% (inactive)	115% (inactive)	118% (inactive)	110% (inactive)	88.8% (inactive)		97.1% (inactive)	100% (inactive)	66% (inactive)	97.8% (inactive)	85.8% (inactive)	91.9% (inactive)	109% (inactive)		105% (inactive)
C/C(=N\OC(=O)Nc1cccc(Cl)c1)c1ccccc1	95.8% (inactive)	104% (inactive)	91% (inactive)	94.7% (inactive)	108% (inactive)	113% (inactive)	86.4% (inactive)	108% (inactive)	95.9% (inactive)	105% (inactive)	93.1% (inactive)		88.1% (inactive)	103% (inactive)	116% (inactive)	109% (inactive)	115% (inactive)
Fc1ccc(-c2ccnc3nc(-c4ccncc4)nn23)cc1	98.5% (inactive)	96.5% (inactive)	100% (inactive)	109% (inactive)	104% (inactive)	105% (inactive)	113% (inactive)	106% (inactive)	90.1% (inactive)	93.8% (inactive)	107% (inactive)	30.3% (inactive)	86.1% (inactive)	95.1% (inactive)		99.8% (inactive)	
COc1cccc2nc(Nc3cccc(NC(=O)c4cc(N5CCOCC5)cc(C(F)(F)F)c4)c3)ccc12	31.9% (inactive)	52.2% (inactive)	97.5% (inactive)	61.9% (inactive)	88.9% (inactive)	78% (inactive)	67% (inactive)	59.7% (inactive)	42.4% (inactive)	78.6% (inactive)		95.8% (inactive)	45.2% (inactive)	41.9% (inactive)	76.9% (inactive)	52.3% (inactive)	40.4% (inactive)
O=C(/C=C/c1ccccc1)n1c(-c2ccccc2)nc2ccccc21	105% (inactive)	98.9% (inactive)	95.7% (inactive)	101% (inactive)	110% (inactive)	111% (inactive)	104% (inactive)	104% (inactive)	97.3% (inactive)	112% (inactive)	99.9% (inactive)	102% (inactive)	97.5% (inactive)	109% (inactive)		104% (inactive)	105% (inactive)
COc1cc(/C=C/C(=O)c2ccc(NC(=O)CSc3nnc(-c4ccc(Cl)cc4)n3-c3ccccc3)cc2)cc(OC)c1OC	9.23% (active)	62.3% (inactive)	128% (inactive)	57.2% (inactive)	86.6% (inactive)	73.4% (inactive)	92.9% (inactive)	87.9% (inactive)	47.5% (inactive)	59.6% (inactive)		68.2% (inactive)	20.8% (inactive)	7.2% (active)	76.2% (inactive)	67.9% (inactive)	74.7% (inactive)
